# Measurements as given in ChEMBL document CHEMBL1961873, “Compounds: GSK PKIS; Assays: Nanosyn kinase panel” (2012).
# Where “and” joins values, the source holds several entries; their conditions need not be identical. Equal values may be shown once.
# Legend:
# [1] = molecular target: T1, Aurora kinase A (Homo sapiens) (UniProt O14965); conditions: at 1 µM;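 note: values are mean percent inhibition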
# T1 sequence (whole entry): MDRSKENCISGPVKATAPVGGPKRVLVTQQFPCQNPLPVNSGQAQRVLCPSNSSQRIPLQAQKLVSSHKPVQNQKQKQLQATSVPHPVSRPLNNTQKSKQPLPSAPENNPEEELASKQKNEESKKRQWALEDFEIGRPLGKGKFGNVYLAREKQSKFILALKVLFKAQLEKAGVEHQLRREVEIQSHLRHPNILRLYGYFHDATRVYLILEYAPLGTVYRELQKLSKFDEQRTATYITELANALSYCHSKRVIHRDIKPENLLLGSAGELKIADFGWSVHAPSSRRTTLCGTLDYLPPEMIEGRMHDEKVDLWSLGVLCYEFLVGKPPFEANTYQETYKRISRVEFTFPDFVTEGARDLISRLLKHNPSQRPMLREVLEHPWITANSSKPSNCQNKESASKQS
# [2] = molecular target: Aurora kinase B (Homo sapiens) (UniProt Q96GD4); conditions: at 0.1 µM
# [3] = molecular target: Aurora kinase B (Homo sapiens) (UniProt Q96GD4); conditions: at 1 µM
# [4] = molecular target: T2, Aurora kinase C (Homo sapiens) (UniProt Q9UQB9); conditions: at 0.1 µM
# T2 sequence (whole entry): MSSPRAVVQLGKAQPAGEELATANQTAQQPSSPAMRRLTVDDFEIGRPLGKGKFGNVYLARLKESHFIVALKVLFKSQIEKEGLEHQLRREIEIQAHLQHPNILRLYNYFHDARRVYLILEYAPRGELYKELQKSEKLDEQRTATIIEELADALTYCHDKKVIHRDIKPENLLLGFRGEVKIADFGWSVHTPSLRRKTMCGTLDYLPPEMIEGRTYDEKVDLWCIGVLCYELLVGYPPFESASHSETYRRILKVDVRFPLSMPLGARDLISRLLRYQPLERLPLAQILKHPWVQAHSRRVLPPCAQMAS
# [5] = molecular target: T2, Aurora kinase C (Homo sapiens); conditions: at 1 µM
# [6] = molecular target: Serine/threonine-protein kinase 10 (Homo sapiens) (UniProt O94804); conditions: at 0.1 µM
# [7] = molecular target: Serine/threonine-protein kinase 10 (Homo sapiens) (UniProt O94804); conditions: at 1 µM
# [8] = molecular target: T3, Mitogen-activated protein kinase kinase kinase kinase 2 (Homo sapiens) (UniProt Q12851); conditions: at 0.1 µM
# T3 sequence (whole entry): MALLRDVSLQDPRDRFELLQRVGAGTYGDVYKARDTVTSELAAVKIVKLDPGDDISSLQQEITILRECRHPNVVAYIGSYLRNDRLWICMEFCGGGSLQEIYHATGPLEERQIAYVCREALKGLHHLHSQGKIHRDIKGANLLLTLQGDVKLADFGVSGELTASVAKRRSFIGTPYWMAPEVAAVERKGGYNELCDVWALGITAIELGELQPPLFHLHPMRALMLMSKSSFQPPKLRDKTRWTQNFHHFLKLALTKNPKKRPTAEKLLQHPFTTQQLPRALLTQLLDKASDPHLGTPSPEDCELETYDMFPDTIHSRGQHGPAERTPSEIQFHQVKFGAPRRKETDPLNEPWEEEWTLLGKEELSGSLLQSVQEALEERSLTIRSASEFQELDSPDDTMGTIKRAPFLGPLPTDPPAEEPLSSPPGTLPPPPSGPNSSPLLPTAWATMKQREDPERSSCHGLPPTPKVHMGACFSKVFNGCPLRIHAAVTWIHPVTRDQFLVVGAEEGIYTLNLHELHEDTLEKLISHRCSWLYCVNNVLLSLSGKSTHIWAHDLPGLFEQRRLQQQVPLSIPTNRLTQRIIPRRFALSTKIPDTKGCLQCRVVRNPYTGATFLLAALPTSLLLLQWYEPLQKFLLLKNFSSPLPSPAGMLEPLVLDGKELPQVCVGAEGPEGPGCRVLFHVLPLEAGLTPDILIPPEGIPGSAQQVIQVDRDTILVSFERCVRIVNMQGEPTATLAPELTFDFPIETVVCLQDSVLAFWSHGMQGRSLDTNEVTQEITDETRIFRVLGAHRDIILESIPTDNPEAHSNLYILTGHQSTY
# [9] = molecular target: T3, Mitogen-activated protein kinase kinase kinase kinase 2 (Homo sapiens); conditions: at 1 µM
# [10] = molecular target: Mitogen-activated protein kinase kinase kinase kinase 4 (Homo sapiens) (UniProt O95819); conditions: at 0.1 µM
# Sequence of Mitogen-activated protein kinase kinase kinase kinase 4 (Homo sapiens) (O95819 2-1239 limits assumed): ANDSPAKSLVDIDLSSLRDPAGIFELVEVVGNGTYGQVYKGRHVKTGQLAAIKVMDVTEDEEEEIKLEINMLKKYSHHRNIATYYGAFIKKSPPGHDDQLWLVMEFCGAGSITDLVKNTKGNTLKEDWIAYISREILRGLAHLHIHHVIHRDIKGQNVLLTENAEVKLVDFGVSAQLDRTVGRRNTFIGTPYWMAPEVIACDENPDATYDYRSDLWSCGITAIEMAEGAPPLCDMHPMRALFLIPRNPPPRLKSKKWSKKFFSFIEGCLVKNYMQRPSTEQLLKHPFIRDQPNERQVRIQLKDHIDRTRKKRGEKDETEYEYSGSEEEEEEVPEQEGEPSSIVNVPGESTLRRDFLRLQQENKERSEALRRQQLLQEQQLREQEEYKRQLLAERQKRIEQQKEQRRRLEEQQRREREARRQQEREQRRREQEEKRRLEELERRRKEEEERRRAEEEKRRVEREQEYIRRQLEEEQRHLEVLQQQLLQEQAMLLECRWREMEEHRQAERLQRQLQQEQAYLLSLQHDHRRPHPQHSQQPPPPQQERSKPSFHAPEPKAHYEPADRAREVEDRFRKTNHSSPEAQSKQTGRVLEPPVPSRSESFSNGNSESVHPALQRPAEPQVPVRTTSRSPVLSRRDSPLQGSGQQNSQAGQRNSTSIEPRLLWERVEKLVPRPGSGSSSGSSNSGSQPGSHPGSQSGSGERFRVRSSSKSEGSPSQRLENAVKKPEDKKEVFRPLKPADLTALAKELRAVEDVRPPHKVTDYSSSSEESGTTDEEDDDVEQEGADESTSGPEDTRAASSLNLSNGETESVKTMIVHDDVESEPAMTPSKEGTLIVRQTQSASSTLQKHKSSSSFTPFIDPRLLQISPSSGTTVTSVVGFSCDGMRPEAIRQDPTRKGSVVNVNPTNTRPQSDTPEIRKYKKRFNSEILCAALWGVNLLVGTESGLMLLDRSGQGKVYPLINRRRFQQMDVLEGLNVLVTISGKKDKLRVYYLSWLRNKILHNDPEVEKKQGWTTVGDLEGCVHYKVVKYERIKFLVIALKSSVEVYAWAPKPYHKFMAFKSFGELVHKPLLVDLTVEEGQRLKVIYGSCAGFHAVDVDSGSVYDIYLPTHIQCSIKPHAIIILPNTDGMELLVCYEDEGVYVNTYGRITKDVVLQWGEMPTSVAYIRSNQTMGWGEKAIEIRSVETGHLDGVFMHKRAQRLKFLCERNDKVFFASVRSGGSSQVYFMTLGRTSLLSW
# Sequence of Serine/threonine-protein kinase 10 (Homo sapiens) (O94804 whole entry, looked up): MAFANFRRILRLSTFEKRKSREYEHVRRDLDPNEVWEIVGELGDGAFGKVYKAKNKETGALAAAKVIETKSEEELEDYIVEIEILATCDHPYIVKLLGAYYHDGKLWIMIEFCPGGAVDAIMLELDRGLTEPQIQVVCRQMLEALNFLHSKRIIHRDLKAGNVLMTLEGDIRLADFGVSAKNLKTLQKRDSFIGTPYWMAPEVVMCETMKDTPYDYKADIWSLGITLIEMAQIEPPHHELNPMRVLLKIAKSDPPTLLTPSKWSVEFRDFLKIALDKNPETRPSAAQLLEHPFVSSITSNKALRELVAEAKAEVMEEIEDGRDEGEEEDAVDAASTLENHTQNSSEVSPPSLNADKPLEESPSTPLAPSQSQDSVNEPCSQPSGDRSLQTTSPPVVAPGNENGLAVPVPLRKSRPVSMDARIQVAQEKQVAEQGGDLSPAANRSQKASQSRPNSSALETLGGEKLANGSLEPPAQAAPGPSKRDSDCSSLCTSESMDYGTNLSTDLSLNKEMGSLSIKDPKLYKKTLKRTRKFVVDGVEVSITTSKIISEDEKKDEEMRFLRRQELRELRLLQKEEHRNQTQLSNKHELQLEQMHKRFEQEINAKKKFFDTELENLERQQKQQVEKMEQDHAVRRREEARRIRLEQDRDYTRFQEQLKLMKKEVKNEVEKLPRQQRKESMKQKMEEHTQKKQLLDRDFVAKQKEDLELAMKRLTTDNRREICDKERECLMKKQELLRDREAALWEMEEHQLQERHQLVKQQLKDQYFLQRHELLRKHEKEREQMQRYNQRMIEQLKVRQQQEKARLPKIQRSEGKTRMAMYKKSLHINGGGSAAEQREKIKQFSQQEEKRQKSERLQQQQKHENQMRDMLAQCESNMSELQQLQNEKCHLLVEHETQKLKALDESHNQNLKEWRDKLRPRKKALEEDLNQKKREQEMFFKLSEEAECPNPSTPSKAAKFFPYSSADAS
# Sequence of Aurora kinase B (Homo sapiens) (Q96GD4 whole entry): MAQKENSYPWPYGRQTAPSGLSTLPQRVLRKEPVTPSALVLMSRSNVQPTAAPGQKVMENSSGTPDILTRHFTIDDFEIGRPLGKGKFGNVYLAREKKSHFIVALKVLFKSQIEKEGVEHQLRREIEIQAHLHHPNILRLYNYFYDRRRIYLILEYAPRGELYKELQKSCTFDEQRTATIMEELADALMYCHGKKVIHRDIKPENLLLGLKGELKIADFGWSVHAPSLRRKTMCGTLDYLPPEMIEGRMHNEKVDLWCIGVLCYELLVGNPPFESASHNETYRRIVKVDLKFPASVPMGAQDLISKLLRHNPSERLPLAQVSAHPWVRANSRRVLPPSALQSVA
SMILES,inhibition [1],inhibition [2],inhibition [3],inhibition [4],inhibition [5],inhibition [6],inhibition [7],inhibition [8],inhibition [9],inhibition [10]
CC1(C)CC(n2cnc(-c3ccc(F)cc3)c2-c2ccnc(N)n2)CC(C)(C)N1,4.57%,3.04%,-0.43%,-0.39%,-1.87%,1.32%,6.74%,1.36%,2.09%,2.07%
CCS(=O)(=O)c1ccc(OC)c(Nc2ncc(-c3cccc(F)c3)o2)c1,26.8%,4.7%,3.78%,0.03%,5.54%,12%,24.3%,1.31%,8.13%,6.47%
COc1ccc(-c2nn3ncccc3c2-c2ccnc(Nc3ccc(F)c(F)c3)n2)cc1,28.5%,4.36%,14.3%,1.75%,6.44%,7.15%,23.5%,2.1%,1.49%,8.56%
CC1=C(C(=O)Nc2ccc3[nH]nc(C)c3c2)C(c2ccc(C(F)(F)F)cc2)CC(=O)N1 (centres undefined),88.3%,7.45%,45.7%,7.71%,78.2%,2.01%,4.46%,0.76%,3.74%,4.23%
CS(=O)(=O)Nc1ccc(-c2ccc3c(NC(=O)C4CC4)n[nH]c3c2)cc1,20.2%,4.33%,8.21%,1.71%,23.3%,5.26%,6.56%,1.04%,5.76%,6.29%
CN(c1ccc(NC(=O)NCCN2CCOCC2)cc1)c1ccnc(Nc2ccc(CS(C)(=O)=O)cc2)n1,93.9%,29.7%,76.9%,43.8%,104%,11.9%,34.2%,0.62%,3.53%,4.19%
COc1cc(Nc2ncc(-c3ccccc3)o2)cc(OC)c1,30.3%,5%,19.7%,3.27%,29.6%,8.54%,12.9%,0.95%,7.2%,7.08%
COc1cc(N2CCN(C(C)C)CC2)ccc1Nc1nc(Nc2cccc3ncccc23)c2cc[nH]c2n1,4.47%,0.66%,4.9%,0.27%,-0.31%,1.54%,0.74%,2.02%,2.89%,1.88%
CCOc1ccc2c(-c3ccnc(Nc4cc(OC)cc(C(F)(F)F)c4)n3)cnn2n1,13%,2.18%,8.92%,1.08%,4.09%,-0.06%,3.44%,0.08%,2.69%,1.85%
CCn1c(-c2nonc2N)nc2cncc(C(=O)NCCNC)c21,5.14%,2.77%,1.83%,0.6%,5.56%,11.8%,18%,0.67%,3.62%,4.46%
CCCNc1cccc(-n2ncc3c(N/N=C/c4ccncc4)ncnc32)c1,70.7%,14.3%,43.8%,17%,58.5%,6.3%,28.4%,1.16%,3.57%,9.69%
CN1CCC(C(=O)Nc2n[nH]c3nc(-c4ccc(O)cc4)c(Br)cc23)CC1,3.82% and 3.89%,-1.01% and 4.45%,4.6% and 6.84%,-1.83% and 3.73%,-7.86% and 5.17%,4.1% and 3%,13.5% and 9.07%,4.77% and 3.87%,24.7% and 19.9%,7.33% and 2.89%
Nc1ncnc2occ(-c3ccc(NC(=O)Nc4cc(C(F)(F)F)ccc4F)cc3)c12,–,24.4% and 17.3%,69.9% and 55.9%,13.4% and 13.3%,92.5% and 68.8%,25% and 20.8%,69.2% and 63.1%,35.8% and 34.4%,66.3% and 65.5%,7.35% and 0.68%
N#Cc1cccc(Nc2ncc(-c3ccccc3)o2)c1,11.6%,4.81%,1.97%,1.44%,5.62%,2.27%,3.84%,0.79%,2.94%,4.93%
COc1cc2c(cc1Nc1nc(Nc3cccc(F)c3C(N)=O)c3cc[nH]c3n1)N(C(=O)CN1CCN(C(C)C)CC1)CC2,0.34%,1.62%,2.41%,-0.27%,3.25%,2.03%,5.12%,1.69%,11.3%,0.45%
COc1ccc2ncn(-c3cc(O[C@H](C)c4ccccc4C(F)(F)F)c(C(N)=O)s3)c2c1,5.59%,1.15%,7.77%,-1.97%,-0.3%,35.2%,80.7%,0.64%,4.67%,0.55%
